About 83,000 compounds went through this panel and 20% of them were active in at least one assay; those are over-represented in the sample as a whole.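 Each cell line was grown in a 96-well plate and treated with one concentration of compound for 48 hours. Values below 10 were considered active.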 Values without a mark were called inactive. Calls of active or inactive are those of the source.
Columns and labels:
Assay in all cases: NCI-60 one-dose screen, 48 h (100 = growth as untreated, 0 = no growth, -100 = all killed)
Details in all cases: 10 µM unless noted
[1] = system: HCT-15 colon
[2] = system: HT29 colon
[3] = system: SNB-75 CNS
[4] = system: SNB-19 CNS
[5] = system: U251 CNS
[6] = system: PC-3 prostate
[7] = system: SK-MEL-5 melanoma
[8] = system: UACC-62 melanoma
[9] = system: SK-MEL-28 melanoma
[10] = system: LOX IMVI melanoma

Structure (SMILES)	growth [1]	growth [2]	growth [3]	growth [4]	growth [5]	growth [6]	growth [7]	growth [8]	growth [9]	growth [10]
Cc1nn(-c2ccc(Cl)cc2)c(=O)n1CCOc1ccccc1Cl	110%	95.9%	70.6%	115%	101%	88.5%	105%	101%	96.6%	
C=CCOc1cccc(/C=C/C(=O)c2sc(Nc3cccnc3)nc2C)c1	33.5%	16.8%	2.22% (active)	57.7%	50.7%	44.6%	74.9%	59.9%	87.1%	
Clc1ccc2c(c1)NC1(CCSc3ccccc31)n1nccc1-2 (centres undefined)	98.5%	90.9%	95.5%	102%	88.6%	81%	99.4%	94.7%	98.4%	
CCN(C(=O)c1cc2ncccc2[nH]1)[C@H]1CCC[C@@H](NCc2cccc(F)c2)C1	100%	105%	88%	98.7%	107%	102%	96.3%	98%	103%	
COC1=CC(c2ccc[nH]2)=N/C1=C\c1[nH]c(C)c(C(=O)CCCCC(=O)Nc2ccccc2)c1C	-3.38% (active)	-54.4% (active)	46.8%	64.2%	1.79% (active)	-40.5% (active)	84.7%	101%	63.9%	
CC(C)N(Cc1ccc(CN(C(=O)CCl)C(C)C)cc1)C(=O)CCl	0.15% (active)	-49.7% (active)	-60.5% (active)	63.2%	-41% (active)	29.7%	17.9%	2.74% (active)	33.1%	
O=P([O-])(O)OP(=O)([O-])O.[NH-][C@H]1CCCC[C@@H]1[NH-].[OH-].[OH-].[Pt+4]	102%	110%	86.6%	107%	91.1%	99.5%	106%		118%	102%
C=C1C(=O)O[C@H]2[C@H](O)[C@@H](C)CCC/C(C)=C/CC[C@@]3(C)O[C@@H]3C[C@@H]12	96.3%	99.6%	75.7%	88%	97.3%	46.5%		89%	95.1%	92%
COC(=O)c1cc(-c2cccs2)c(C#N)c(N)c1C#N	101%	106%	83.4%	97.1%	95.5%	95.5%	102%		114%	99%
CC(C)CCN(CCCNc1c2c(nc3ccccc13)CCCC2)CCC(C)C	72.9%	46.3%	76.8%	87.2%	65.1%	73.6%		97.2%	86.2%	76.4%
O=C1NC(Cc2c[nH]c3ccccc23)C(=O)N1Cc1ccc(Cl)cc1 (centres undefined)	99.6%	105%	90.1%	103%	94.1%	90.5%		86.1%	109%	89.1%
CCOC(=O)/C=C\C(=O)NC(N)=O	99.9%	104%	99.3%	106%	94%	83.5%	105%		118%	91.8%
O=c1oc2c([nH]c3ccc4ccccc4c32)c2ccccc12	105%	111%	126%	108%	100%	97.7%	85.5%		134%	98.8%
Cc1ccc(C(=O)c2sc3nc4c(cc3c2N)CCCC4)c(C)c1	29.8%	9.13% (active)	-14.3% (active)	51.5%	21.2%	5.81% (active)	24.6%		55%	30.6%
COc1cc(CNC(=O)CSc2nc3ccccc3c(=O)n2Cc2cc(OC)c(OC)c(OC)c2)cc(OC)c1OC	97.4%	108%	89.2%	92.5%	98%	97.4%		86.8%	102%	99.9%
C/C(=N\NC(=O)CC#N)c1cc2cc(Cl)ccc2o1	94.7%	97.2%	91%	77.9%	89.3%	92.4%	84.2%		110%	103%
COc1ccc(C(=O)c2cc(OC)c(OC)c(OC)c2)cc1/C=C/C(=O)c1ccc2c(c1)OCO2	-22.6% (active)	-27.2% (active)	28.2%	11.8%	-19.1% (active)	24%		-63.5% (active)	-57% (active)	-36.5% (active)
NC(=O)c1cccc(N2Cc3ccccc3OC3=C2C(=O)c2c(O)ccc(O)c2C3=O)c1	-49.7% (active)	-55.8% (active)	6.48% (active)	1% (active)	-7.38% (active)	-44.5% (active)	-7.12% (active)		-85.6% (active)	-63.5% (active)
O=C(CCCn1c2c(sc3ccccc32)c(=O)n2nnc(-c3ccccc3)c12)NCCc1cnc[nH]1	-62.8% (active)	-100% (active)	-55.1% (active)	27.3%	-83.2% (active)	-84.5% (active)		-68.6% (active)	-92% (active)	-49.8% (active)
COc1cc2oc(-c3cccc(NC(=O)Nc4ccc5c(c4)OCO5)c3)cc(=O)c2c(OC)c1OC	42.1%	48.2%	21.4%	83.5%	62.1%	45.6%	45.6%		74.2%	38.9%
Cc1ccc(S(=O)(=O)OCC(=O)Nc2ccc(C(=O)O)c(O)c2)cc1	109%	98.6%	98.8%	108%	96.7%	91.3%		99.9%	98.6%	78.5%
